# Bioassay records from PubChem.
# An excerpt weighted towards active compounds, which were near 4.2% of everything screened.
# AHR activator: activates the human aryl hydrocarbon receptor | actives 2.5% (n = 320,000) | activation, % at 5 µM | AHR-responsive luciferase reporter cells, luminescence; in the data active means activation above about 47%;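 further: 0% = vehicle wells and 100% = reference agonist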
# Target sequence (P35869 whole entry, looked up): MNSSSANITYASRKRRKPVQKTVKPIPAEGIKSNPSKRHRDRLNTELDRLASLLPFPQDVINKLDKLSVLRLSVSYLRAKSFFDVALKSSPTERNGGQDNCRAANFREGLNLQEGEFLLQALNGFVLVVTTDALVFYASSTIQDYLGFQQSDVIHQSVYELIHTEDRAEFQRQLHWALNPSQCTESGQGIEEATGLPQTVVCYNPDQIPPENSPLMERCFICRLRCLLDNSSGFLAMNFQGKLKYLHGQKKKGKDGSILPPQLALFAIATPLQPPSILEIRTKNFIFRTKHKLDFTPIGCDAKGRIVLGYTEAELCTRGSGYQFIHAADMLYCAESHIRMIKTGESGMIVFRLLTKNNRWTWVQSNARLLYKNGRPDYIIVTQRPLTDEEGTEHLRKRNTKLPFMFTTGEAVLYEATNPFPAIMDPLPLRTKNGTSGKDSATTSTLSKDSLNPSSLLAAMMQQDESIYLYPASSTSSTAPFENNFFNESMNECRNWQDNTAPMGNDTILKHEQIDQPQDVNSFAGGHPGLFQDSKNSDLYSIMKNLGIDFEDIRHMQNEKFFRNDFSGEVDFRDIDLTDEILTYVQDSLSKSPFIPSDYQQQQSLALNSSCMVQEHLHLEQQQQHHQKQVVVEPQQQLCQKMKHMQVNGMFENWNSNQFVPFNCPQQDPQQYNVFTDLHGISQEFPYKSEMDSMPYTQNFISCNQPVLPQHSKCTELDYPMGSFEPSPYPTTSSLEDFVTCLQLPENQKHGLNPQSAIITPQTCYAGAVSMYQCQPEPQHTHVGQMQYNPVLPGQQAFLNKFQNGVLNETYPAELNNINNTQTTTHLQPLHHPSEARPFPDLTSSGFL
# FXN GAA850 act: frataxin GAA850 promoter activation; actives 0.56% (n = 360,000); AID 540364; activation, % at 6 µM; HEK293 lucGAA850 FXN promoter luciferase reporter, 24 h; percent of 10 µM SAHA response;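 active means activation above the average of all compounds screened plus 3 SD, cutoff fixed separately per campaign, cut at about 7.5% in these data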;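 further: 0% = DMSO wells and 100% = 10 µM SAHA wells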
# Wnt act: activators of Wnt/beta-catenin signaling. Wnt/beta-catenin reporter cell assay, activator, plate reader. AID 743398. activation, % at 9.35 µM. actives 1.2% (n = 300,000); in the data active means activation above about 30%, passing the limit was not always enough; inconclusive means no clear call, values can overlap the other calls;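 further: 0% = neutral control wells and 100% = positive control wells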
# MITF act: activators of MITF-driven TRPM1 promoter activity in SK-MEL-5 cells; SK-MEL-5 TRPM1-promoter luciferase, 24 h; % of positive control, neutral wells = 0; activation, % at 12.5 µM; actives 0.75% (n = 300,000);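 active means mean activation of at least 80% with every replicate also reaching 80%; inconclusive means mean reaches 80% but some replicate falls short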;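 further: 0% = neutral control wells and 100% = parthenolide positive control wells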
# esBAF inh: inhibitors of esBAF chromatin remodeling in mouse ES cells; Bmi1-luciferase knock-in reporter, 24 h; 100% = twice the neutral-well signal; reporter increase, % at 12.5 µM; actives 2% (n = 350,000); in the data active means activation above about 40%; inconclusive means no clear call, values can overlap the other calls;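 further: 0% = median of the plate's neutral control wells and 100% = double that signal; a rise in the Bmi1 reporter signal indicates esBAF inhibition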
# An asterisk follows results filed as active; ? = inconclusive; . = no result given.
SMILES,AHR activator,FXN GAA850 act,Wnt act,MITF act,esBAF inh
CNC[C@H]1Oc2c(NC(=O)C3CC3)cccc2C(=O)N([C@H](C)CO)C[C@H]1C,.,.,.,.,-2
COc1ccc(C(=O)c2sc(Nc3ccc(NC(C)=O)cc3)nc2C)cc1,1,0,-4,.,9
Cc1cc(C)nc(-n2nc(C)c(C3(O)C(=O)Nc4ccc(F)cc43)c2N)n1 (configuration not stated),15,1,-1,3,-2
CCS(=O)(=O)N1Cc2ccccc2CC1C(=O)Nc1ccc(C)cc1 (configuration not stated),-4,3,18,.,49*
NC(=O)c1oc2ccccc2c1NC(=O)c1nc2ccccc2s1,35,6,.,60,63*
O=C(N=Nc1c(O)[nH]c2ccccc12)c1cccc(S(=O)(=O)N2CCCCC2)c1,19,2,-1,0,.
Cc1cc(C(=O)Cn2nnc3ccccc3c2=O)c(C)n1Cc1cccs1,5,4,35*,.,-38
O=C(NCCc1ccccc1)C1CCC(CNc2c(N3CCCCC3)c(=O)c2=O)CC1 (configuration not stated),-1,1,0,.,4
O=C(Nc1ccc(Cl)cc1Cl)NC1CCCC1,53*,-1,7,11,18
CC1CCCCN1C(=O)c1cc(-c2ccc(Cl)c(Cl)c2)on1 (configuration not stated),-5,6,.,109*,?
Nc1c(Cl)c(Cl)nc(C(=O)N/N=C/c2ccco2)c1Cl,53*,1,3,.,0
Cc1ccc2nc(NC(=O)CCNS(=O)(=O)c3cccs3)sc2c1,4,3,12,46,70*
COCC(=O)Nc1ccc2c(c1)[C@H]1C[C@H](CC(=O)NCC3CC3)O[C@H](CO)[C@H]1O2,.,.,.,.,-8
C/C(CC(=O)Nc1ccc(N(C)C)cc1)=N\NC(=O)c1cnccn1,52*,2,.,-5,.
Cc1noc(C)c1NC(=O)N(C)C[C@@H]1Oc2ccc(NC(=O)Nc3ccc(C(F)(F)F)cc3)cc2C(=O)N([C@@H](C)CO)C[C@H]1C,.,.,.,.,-3
COc1cccc(C2=CC(c3cccc(OC)c3OC(F)F)n3nnnc3N2)c1 (configuration not stated),19,0,0,20,10
O=C(NCC[C@@H]1CC[C@@H](NC(=O)c2cnccn2)[C@@H](CO)O1)Nc1ccc(F)cc1,.,.,.,.,-5
CC(C)c1ccc(Nc2nnc(SCC(=O)NCC3CCCO3)s2)cc1 (configuration not stated),10,0,47*,37,8
Nc1ccc(O)c(-c2nc3ccccc3s2)c1,22,2,2,1,31
CC(c1nc2ccccc2[nH]1)n1c(=O)c(-c2cccs2)nc2ccccc21 (configuration not stated),.,.,-4,.,.
C[C@@H]1CCCCO[C@@H](CN(C)Cc2ccncc2)[C@H](C)CN([C@@H](C)CO)C(=O)c2cc(NC(=O)Nc3ccc4c(c3)OCO4)ccc2O1,.,.,.,.,62*
N/C(=N\OC(=O)CN1C(=O)c2ccccc2C1=O)c1ccc(Cl)cc1,-1,1,-2,2,.
COC(=O)N/N=C\c1ccc(OC/C=C/c2ccccc2)c(OC)c1,51*,1,-6,20,3
COc1cccc(NC(=O)N2CCc3nc(Nc4cc(Cl)cc(Cl)c4)ncc3C2)c1,.,-1,1,.,0
CC(C)C#Cc1cnc2c(c1)C(=O)N([C@H](C)CO)C[C@H](C)[C@@H](CN(C)C(=O)CCN1CCCCC1)O2,.,.,.,.,2
SMILES,AHR activator,FXN GAA850 act,Wnt act,MITF act,esBAF inh
O=C(c1cc(-c2cccc(O)c2)on1)N1CCCCCC1,-11,2,37*,93*,36
COc1ccc(CN(C)C[C@@H]2OCCCC[C@H](C)Oc3ccc(NC(=O)C4CCCCC4)cc3C(=O)N([C@H](C)CO)C[C@@H]2C)cc1,.,.,.,.,0
Nc1ccc2c(c1)C(=O)c1ccccc1C2=O,29,1,40*,104*,69*
CC=Cc1ccc2n(c1=O)C[C@H]1[C@H](CO)[C@@H](C(=O)NCC3CC3)[C@@H]2N1CCC (mixture of isomers),.,.,.,.,1
Cc1cc(NC(=O)c2cccc(Oc3ccccc3)c2)n[nH]1,66*,3,-1,19,.
COc1ccc(S(=O)(=O)Nc2ccc3c(c2)C(=O)N([C@H](C)CO)C[C@H](C)[C@@H](CN(C)C(=O)CCCN(C)C)OCCCC[C@H](C)O3)cc1,.,.,.,.,7
O=C(O)c1ccc(N/N=C/C=C/c2ccccc2[N+](=O)[O-])cc1,22,7,10,112*,79*
COc1ccc(OC)c(Nc2ncnc3sc(-c4ccccc4)cc23)c1,69*,2,.,12,.
C/C=C/c1cnc2c(c1)C(=O)N([C@@H](C)CO)C[C@H](C)[C@@H](CN(C)C(=O)c1ccc3c(c1)OCO3)O2,.,.,.,.,0
CCC(=O)N1C[C@@H](C)[C@H](OC)CN(C)C(=O)c2cc(NC(=O)c3ccc(F)cc3)ccc2OC[C@H]1C,.,.,.,.,0
COc1ccc2sc(-c3ccccc3OC)c(-c3ccc(SC)cc3)c2c1,.,.,-7,.,.
CCn1c(SCc2nc3ccccc3c(=O)[nH]2)nc2ccccc2c1=O,67*,4,.,1,-5
CO[C@@H]1CN(C)C(=O)c2cc(NC(C)=O)ccc2OC[C@H](C)N(C(=O)c2ccc(F)cc2)C[C@H]1C,.,.,.,.,0
c1ccc(-c2nc(-c3ccccn3)nc(-c3ccccn3)n2)nc1,10,-1,0,.,-6
CC(=O)Nc1ccc(SC[C@H](CC(C)C)N2CCN(CCc3ccccc3)CCC2=O)cc1,48*,-2,-2,3,1
COc1ccccc1-c1ccc2c(c1)O[C@@H](CN(C)S(=O)(=O)c1ccc(F)cc1)[C@@H](C)CN([C@@H](C)CO)S2(=O)=O,.,.,.,.,-43
C/C(=N\NC(=O)c1ccoc1C)c1ccccc1,-3,1,19,.,.
Cc1ccc(NCc2nc3ccccc3n2C)c(C)c1,76*,1,40*,-16,-17
COCC(=O)Nc1ccc2c(c1)C(=O)N(C)C[C@H](OC)[C@H](C)CN(Cc1cccnc1)[C@H](C)CO2,.,.,.,.,1
O=C(C1CCOCC1)N1[C@H](CO)[C@H]2c3ccccc3NC[C@H]21,.,.,.,.,-3
O=CC1=C(N2CCOCC2)/C(=C\c2ccccc2)CC1,3,2,10,11,3
Cc1ccc(-c2nc3ccc(Cl)cn3c2Cc2cccc(F)c2)cc1,.,.,2,.,50*
COc1ccccc1C(=O)Nc1nnc(-c2ccc(F)cc2)s1,29,1,13,.,52*
COc1ccc(-c2nc(-c3cccc(C)c3)no2)cc1OC,-7,6,17,38,46*
Cc1cccc(C(=O)c2c(N)sc3c2CCCC3)c1,11,-2,37*,18,.
O=C(O)COCC(=O)Nc1cc(C(F)(F)F)cc(C(F)(F)F)c1,5,-2,2,-9,.
CCOC(=O)C1CCN(C2=NC(=O)/C(=C/c3ccc(OC)c(OC)c3)S2)CC1,0,4,6,-4,0
COc1cccc(Nc2nn3c(=O)c4ccccc4nc3s2)c1,23,1,.,114*,69*
CNC[C@H]1OCCCC[C@@H](C)Oc2ccc(NC(=O)Nc3cccc4ccccc34)cc2C(=O)N([C@@H](C)CO)C[C@H]1C,.,.,.,.,-7
COCCn1c(C)nnc1SCC(=O)Nc1ccccc1[N+](=O)[O-],3,0,51*,-8,.
